The campaign covered roughly 63,000 compounds. About 1,100 (1.7%) were called active. The sample holds actives, similar compounds and a random draw of the others, so the mix is not that of the screen. No stated cut-off is given here; in the data, active means cytotoxicity above about 50%; inactive means the rest. Measured potencies and affinities stand elsewhere.
Assay: HPDE-C7 pancreatic duct cell viability loss – fluorescence, HTS (AID 430);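 further: cells exposed to compound for 48 hours before viability readout; 0% = vehicle and 100% = reference cytotoxic drug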
Details: HPDE-C7 pancreatic duct cells viability, at 10 µM, stronger effect = higher value

SMILES | cytotoxicity
O=C1CC(=O)N(Cc2cccs2)C(=O)N1 | -15.3% (inactive)
COCCNC(=O)CSc1nc2cc(OC)c(OC)cc2c(=O)n1Cc1ccco1 | -1.3% (inactive)
CSc1nc2nc(C)cc(-c3ccccc3)n2n1 | -10.4% (inactive)
CCc1ccccc1NC(=O)CN1CCC(NC(=O)COC)CC1 | -16% (inactive)
Nc1ccccc1-c1nnc(SCc2ccccc2F)[nH]c1=O | 3.6% (inactive)
Cc1ccc(C)c(N2CCN(C(=O)c3ccc(CS(=O)(=O)c4ccccc4C)o3)CC2)c1 | 55.6% (active)
COc1cc(-c2ccccc2)nc(N)n1 | -3.4% (inactive)
CCSc1nc2c(c(=O)[nH]1)C(c1cccnc1)C(C(=O)OC)=C(C)N2 (stereo not given) | -19% (inactive)
COc1ccc(Oc2cn[nH]c2-c2ccc(O)cc2O)cc1 | 9.4% (inactive)
N#CC1=C(SCC(=O)c2ccccc2)NC2=C(C(=O)CCC2)C1c1ccco1 (stereo not given) | 54.3% (active)
O=C(O)c1ccc(N2CCCCC2)cc1 | -6.8% (inactive)
C=CCNc1nc(-c2sc(NC(C)=O)nc2C)cs1 | 11.6% (inactive)
COc1cccc(C(=O)Nc2cccc(-c3nnc(-c4ccccc4)o3)c2)c1 | 3.9% (inactive)
CC1Cc2ccccc2N1C(=O)c1ccc2c(c1)nnn2C (stereo not given) | -5.8% (inactive)
CCc1ccc(-c2nc(CN3CCCC(C(=O)NCCc4ccc(OC)c(OC)c4)C3)c(C)o2)cc1 (stereo not given) | 7% (inactive)
CCOc1cccc(C(=O)Nc2ccc(N(CC)CC)cc2)c1 | 79.8% (active)
[O-][N+]12CCN(CC1)c1ccccc12 | -14.6% (inactive)
Cn1cc(/C=N/n2cnc3scc(-c4ccc(Cl)cc4)c3c2=O)c2ccccc21 | 89.3% (active)
Cc1cc(O)c(-c2cc(C(=O)Nc3ccc(S(=O)(=O)N4CCOCC4)cc3)[nH]n2)cc1C | 1% (inactive)
CC(=O)Oc1cc2c(C(C)=O)coc2c2ccccc12 | 4.5% (inactive)
Cc1cccc2sc(NC(=O)CN(C)S(=O)(=O)c3cccs3)nc12 | 14.9% (inactive)
C=CCNc1nc(NCc2ccccc2)c(C#N)c2c1CN(C)CC2 | 14.5% (inactive)
COC(=O)Cc1ccc(NC(=O)c2ccc(Br)o2)cc1 | -2.2% (inactive)
O=C(c1ccc2c(c1)OCO2)N1CCCc2ccccc21 | -12.5% (inactive)
Cc1cnc(C(=O)Nc2ccc(N3CCN(C(=O)OC(C)(C)C)CC3)cc2)cn1 | 50.5% (active)
CC(=O)N1CCN(CC(=O)Nc2c(Cl)cc(Cl)cc2Cl)CC1 | 0% (inactive)
O=C(Nc1cccc(NC(=O)c2ccc(-c3cccc(Br)c3)o2)c1)c1ccco1 | 63% (active)
O=C1Cc2ccccc2C(=O)N1CCc1ccccc1 | -14.2% (inactive)
COc1ccc2cc3c(N)c(C(=O)NCc4ccco4)sc3nc2c1 | -0.3% (inactive)
CCCC(=O)Nc1ccccc1-c1nnn(CC(=O)Nc2ccc(OC)cc2)n1 | -30.9% (inactive)

From PubChem BioAssay AID430 (Sanford-Burnham Center for Chemical Genomics, 2006)
